Bioassay records deposited in PubChem BioAssay by The Scripps Research Institute Molecular Screening Center.
FBW7 activator: FBW7 E3 ligase activators, primary screen, biochemical, AlphaScreen, human; F-box/WD repeat-containing protein 7 (Homo sapiens), Q969H0; AlphaScreen FBW7–phospho-cyclin E peptide binding, activator screen; normalized activity (activation), % at 26.1 µM; actives 0.13% (n = 650,000); AID 1259310, 2017; in the data active = normalized activity above about 1.9%;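 also: purified mutant Fbw7 with reduced substrate affinity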
TEAD-YAP block: TEAD-YAP interaction inhibition, primary screen, TEAD-YAP interaction inhibitor project, luminescence, HEK-TIYL cells. TEAD-Gal4/YAP UAS-luciferase luminescence. inhibition, % at 9.12 µM. actives 1.4% (n = 640,000). AID 1259422, 2018; in the data active = inhibition above about 32%
MITF primary: MITF inhibitors, primary screen, biochemical, AlphaScreen, human; Microphthalmia-associated transcription factor (Homo sapiens), O75030; AlphaScreen MITF homodimerization, bead proximity signal; inhibition, % at 2.6 µM; actives 0.91% (n = 650,000); in the data active = inhibition above about 50%
Target sequence (O75030 whole entry, looked up): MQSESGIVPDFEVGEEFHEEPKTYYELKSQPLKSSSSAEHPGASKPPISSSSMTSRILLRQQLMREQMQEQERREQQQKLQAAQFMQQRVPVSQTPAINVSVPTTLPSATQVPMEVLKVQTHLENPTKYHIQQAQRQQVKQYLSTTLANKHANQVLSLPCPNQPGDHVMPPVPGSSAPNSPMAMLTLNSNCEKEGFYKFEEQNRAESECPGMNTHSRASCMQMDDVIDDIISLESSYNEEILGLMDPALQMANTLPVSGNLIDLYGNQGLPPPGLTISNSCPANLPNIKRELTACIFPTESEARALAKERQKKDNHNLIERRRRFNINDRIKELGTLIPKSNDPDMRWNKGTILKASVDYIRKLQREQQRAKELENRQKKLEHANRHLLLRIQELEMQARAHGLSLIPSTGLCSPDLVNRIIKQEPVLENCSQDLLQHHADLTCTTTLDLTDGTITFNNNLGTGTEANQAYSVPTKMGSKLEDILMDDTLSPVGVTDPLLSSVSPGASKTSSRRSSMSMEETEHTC
GPR151 ag: activators of human GPR151, primary screen, cell-based, PathHunter beta-arrestin, luminescence | G-protein coupled receptor 151 (Homo sapiens), Q8TDV0 | activation, % at 11.2 µM | actives 1% (n = 650,000) | PathHunter beta-arrestin GPR151 cells; in the data active = activation above about 4.9%
MITF confirm: MITF inhibitors, retest of hits, confirmation, biochemical, AlphaScreen, triplicate; shares compounds with MITF primary; AlphaScreen MITF homodimerization, biotin/His-MITF beads; AID 1259372, 2018; inhibition, % at 2.6 µM; actives 16% (n = 4,700);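 active = inhibition above a cutoff derived from the DMSO control wells, cut at about 28% in these data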;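 also: inhibitors lower the bead chemiluminescence by keeping MITF from dimerizing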
AlphaScreen DR: AlphaScreen optical interference compounds, dose response, counter-screen, biochemical, HTS | shares compounds with MITF primary | AlphaScreen optical interference counterscreen, cell-free | IC50, µM | actives 6% (n = 480) | AID 1259373, 2018; call rule not given here
AlphaScreen intf2: AlphaScreen optical interference compounds, counter-screen for MITF inhibitor project, biochemical, triplicate | shares compounds with MITF primary | LysRS AlphaScreen counterscreen, signal interference | inhibition, % at 2.6 µM | actives 7.6% (n = 4,700);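 active = inhibition above a cutoff derived from the DMSO control wells, cut at about 30% in these data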
Of the large screens only hits and unclear results are named; the others gave an inactive call (follow-up assays come after a bar, where shown). A selection: hits, their analogues and other compounds. The true share with any hit is near 3.5%.

O=C(OC1CCCC1=O)c1ccc(S(=O)(=O)N2CCCCC2)cc1 (stereo not given)	MITF primary 74 | MITF confirm 65 | AlphaScreen DR inactive | AlphaScreen intf2 inactive
CC(=O)Nc1ccc(C(=O)N2CCOCC2)cc1	none
c1ccc(Nc2nc(Nc3ccc(-n4ccnc4)cc3)nc3c2ncn3-c2ccccc2)cc1	none
CC(=O)NC1=NC(=O)/C(=C\c2ccc(Br)o2)S1	MITF primary 77 | MITF confirm 67 | AlphaScreen DR inactive | AlphaScreen intf2 inactive
Cc1cc(Cl)cc(Cl)c1OCCOCCNCCN	MITF primary 65 | MITF confirm inactive | AlphaScreen intf2 inactive
Cc1ccc(CN[C@H]2C[C@H]3C(=O)N4CCC[C@H]4C(=O)N3C2)c(C)c1	none
CCN1CCN(CCCOc2ccc(C)cc2I)CC1	MITF primary 57.1 | MITF confirm inactive | AlphaScreen intf2 inactive
Cc1ccc2[nH]c(=O)c(CN(CCCO)C(=O)c3ccc(F)cc3)cc2c1	none
Cc1ncn(-c2ccc(Nc3ncc4cccc(-c5cccc6c5ccn6C)c4n3)cc2)n1	none
O=C(COc1ccccc1Cl)Nc1cccc([N+](=O)[O-])c1	none
O=C(CNCCN1CCOCC1)NCc1ccc2c(c1)OCO2	MITF primary 84.5 | MITF confirm inactive | AlphaScreen intf2 inactive
CN(C)c1cc(NC(=O)CNC(C)(C)C)c(O)c2c1C[C@H]1C[C@H]3[C@@H](N(C)C)C(=O)C(C(N)=O)=C(O)[C@@]3(O)C(=O)C1=C2O	MITF primary 78 | MITF confirm 60 | AlphaScreen DR inactive | AlphaScreen intf2 inactive
CC(=O)Nc1ccc(C2=N/C(=C\c3ccccc3O)C(=O)O2)cc1	none
COc1cccc(CN2CCN(Cc3cccnc3)CC2)c1	MITF primary 79 | MITF confirm inactive | AlphaScreen intf2 inactive
CC1CC(C)CN(C(=O)CSC2=Nc3ccccc3C3=NC(C(C)C)C(=O)N23)C1 (stereo not given)	none
O=[N+]([O-])c1ccccc1CN1CCN(c2ncccn2)CC1	none
Cc1ccc(NC(=O)CN(C)CC(=O)Nc2ccc(F)c(F)c2F)c(Cl)c1	none
COc1ccc2c(c1)nc(SCC(=O)C(C)(C)C)n2C	none
CC(=O)Nc1ccc(C2C3=C(COC3=O)Nc3cc4c(cc32)OCO4)cc1 (stereo not given)	none
C=CCNCCOCCOc1cc(C)cc(C(C)C)c1	MITF primary 64.2 | MITF confirm inactive | AlphaScreen intf2 inactive
C/C(=N\NC(=O)c1ccc(N)cc1)c1cccc(N)c1	none
Cc1ccc(Cl)cc1NC(=O)CN(c1ccc(Cl)cc1)S(C)(=O)=O	none
c1ccc(CC2(c3ccccc3)CCNC2)cc1 (stereo not given)	MITF primary 56 | MITF confirm inactive | AlphaScreen intf2 inactive
OCCN1CCN(Cc2ccc(OCc3ccccc3)cc2)CC1	none
CC1CCCN(C(=O)C2CCN(Cc3cccc(Cl)c3)CC2)C1 (stereo not given)	MITF primary 57 | MITF confirm inactive | AlphaScreen intf2 inactive
O=C(c1cccn2c(=O)c3cc(Cl)ccc3nc12)N1CCN(Cc2ccccc2)CC1	none
N#CC1=C(N)Oc2c(sc3ccccc23)C1c1ccccc1OC(=O)c1ccccc1Cl (stereo not given)	none
COc1ccc2c(c1)C(C)CC(C)(C)N2C(=O)NC1CCCCC1 (stereo not given)	none
Cc1cc(Br)ccc1OCC(=O)N1CCCCC1	none
Cc1[nH]c2ccccc2c1CCNC(=O)/C(=C/c1ccccc1)NC(=O)c1ccccc1Cl	none
O=C(CCCn1c(=S)[nH]c2ccccc2c1=O)N1CCOCC1	MITF primary 114 | MITF confirm inactive | AlphaScreen intf2 inactive
COc1ccc(-n2ncc3c(Nc4ccc(Cl)c(Cl)c4)ncnc32)cc1	none
COCCN1CCCc2ccc(NC(=O)c3ccc(C)cc3)cc21	MITF primary 54 | MITF confirm inactive | AlphaScreen intf2 inactive
CC(Sc1nnc(-c2ccc([N+](=O)[O-])cc2)o1)C(N)=O (stereo not given)	MITF primary 69 | MITF confirm inactive | AlphaScreen intf2 inactive
COc1ccc(C(=O)NC(C)Cc2ccccn2)cc1OC1CCN(C(C)C)CC1 (stereo not given)	none
CN(CCc1ccccn1)S(=O)(=O)c1ccc(F)cc1	MITF primary 75 | MITF confirm inactive | AlphaScreen intf2 inactive
CN1CCN(C2=NC(=O)/C(=C\c3ccccc3OCc3ccccc3)S2)CC1	none
O=C1S/C(=C\c2ccco2)C(=O)N1c1ccccc1Cl	MITF primary 78.2 | MITF confirm 78.9 | AlphaScreen DR inactive | AlphaScreen intf2 inactive
Cc1ccsc1CN1CCN2C(=O)[C@H](Cc3ccc(O)cc3)NC(=O)[C@H]2C1	none
CCN(CC)CCNc1nc(-c2cccs2)c(CC(=O)O)s1	MITF primary 78.8 | MITF confirm inactive | AlphaScreen intf2 inactive
O=C(NCC1COc2ccccc2O1)c1cnc(N2CCN(c3ncccn3)CC2)c2ccccc12 (stereo not given)	none
CC(=O)Oc1ccc2c(=O)c(-c3ccc4c(c3)OCCO4)c(C)oc2c1	none
N#CCSc1nc(NCc2ccc3c(c2)OCO3)c2ccccc2n1	none
CCc1ccc2c(c1)c1nnc(SCC(=O)O)nc1n2C	none
CN(C)c1c([N+](=O)[O-])cc([N+](=O)[O-])c2cccnc12	MITF primary 54 | MITF confirm inactive | AlphaScreen intf2 68
c1cnc(Nc2nc(Nc3ccc4c(c3)OCO4)c3ncn(C4CCCCC4)c3n2)cn1	none
Cc1nnc(NC(=O)C(C)N2CCN(C)CC2)s1 (stereo not given)	none
CSc1ccc(CN2CCN(CCO)CC2)cc1	MITF primary 80 | MITF confirm inactive | AlphaScreen intf2 inactive
CCc1ccc(CN2CCN(C(=O)c3ccccc3F)CC2)cc1	MITF primary 50.8 | MITF confirm inactive | AlphaScreen intf2 inactive
CN(C)c1nc(-c2ccccn2)nnc1-c1ccccc1	MITF primary 102.3 | MITF confirm 106.9 | AlphaScreen intf2 100.3
CCOC(=O)c1c(NC(=O)CSc2nnc(CNC(=O)c3ccc([N+](=O)[O-])cc3)n2-c2ccc(OCC)cc2)sc2c1CCC2	none
COc1ccc(CN2CCC(C(=O)N3CCc4ccccc4C3)CC2)c(OC)c1	MITF primary 53 | MITF confirm inactive | AlphaScreen intf2 inactive
CN(CCOc1ccccc1)CC(=O)Nc1ccc(C(F)(F)F)cc1	MITF primary 66.1 | MITF confirm inactive | AlphaScreen intf2 inactive
N#Cc1cccc(NC(=O)CSc2nncs2)c1	MITF primary 53 | MITF confirm inactive | AlphaScreen intf2 inactive
CCOC(=O)c1cc(=N)n(CCCN2CCOCC2)c2nc3ccc(C)cn3c(=O)c12	none
O=C(CNCc1ccc(F)cc1)Nc1ccc(C(=O)N2CCCCC2)cc1	MITF primary 68.6 | MITF confirm inactive | AlphaScreen intf2 inactive
CCOC(=O)C1=C(N)OC2=C(C(=O)CCC2)C1c1ccc(Cl)cc1 (stereo not given)	MITF primary 89.2 | MITF confirm inactive | AlphaScreen intf2 inactive
CC(Sc1nc(-c2ccccc2)cc(C(F)(F)F)n1)C(N)=O (stereo not given)	MITF primary 54 | MITF confirm inactive | AlphaScreen intf2 inactive
